Our source for the growth inhibition values is PubChem BioAssay (NCI).

Compounds without any hit were thinned out: in the full panel of roughly 79,000, 15% have a hit. The source made the active and inactive calls. Rule as the data show it: active = growth inhibition above about 70%; inactive = the rest.

The nature of one experiment: NCI Yeast Anticancer Drug Screen. Data for the sgs1 mgt1 strain (AID 161).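 Also: 0% = growth of cultures given vehicle only.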 The following applies: S. cerevisiae sgs1 mgt1 strain, at 50.0 µM, stronger effect = higher value. In a few lines: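 Growth of a repair-deficient yeast mutant was monitored after compound treatment and expressed as inhibition relative to vehicle-treated cultures.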
As to `CC(CC(C#CCN(C)C)N(C)C)CC(C)(C)C` (stereo not drawn), the growth inhibition is 13.3% (inactive).
As to `CCCCCCCCCCNC(=O)C[n+]1cccc(C(=O)NCc2ccccc2)c1`, the growth inhibition is 99.5% (active).
With `Cc1ccc(N2C(N)=C(C#N)C(C#N)(C#N)C2c2ccccc2)cc1` (stereo not drawn), the growth inhibition is 55% (inactive).
On the same count and under the same terms, to `O=[N+]([O-])c1cccc(Cl)c1C(Nc1nncs1)Nc1nncs1` belongs 73.9% (active); to `CCCC(C(=O)OCCNC1CCCCC1)c1ccccc1` (stereo not drawn), 63.3% (inactive).
Regarding `BrCc1ccc([Si](c2ccccc2)(c2ccccc2)c2ccc(CBr)cc2)cc1`, the growth inhibition is 53% (inactive).
As for `CCCCC(O)(c1ccccc1)C(O)(c1ccccc1)c1c(F)c(F)c(F)c(F)c1F` (stereo not drawn), the growth inhibition is 99% (active).
On the same count and under the same terms, the value for `C/C=C\C=N\NC(N)=S` was -17.4% (inactive); that for `NCCc1ccc2oc3cc(=O)c4ccccc4c-3nc2c1` was 43.8% (inactive).
In the case of `CC(C)=CCc1ccc(O)cc1`, the growth inhibition was -24.1% (inactive).
For `CCCCCCCCCCCCCC/[N+]([O-])=C/c1ccc([N+](=O)[O-])o1`, the growth inhibition is 50.1% (inactive).
As for `Fc1ccc(CSC(=S)Nc2ccc(Br)cc2)cc1`, the growth inhibition was 94.8% (active).
On the same count and under the same terms, the value for `C/C(=N\NC(=S)N1CCN(C2CCCCC2)CC1)c1ccccn1` was 98.5% (active).
As for `Cc1ccccc1N=Nc1sc(N)nc1-c1ccccc1`, the growth inhibition was 54.8% (inactive).
Turning to `CN(c1ccc(C(N)=O)cc1)c1c(O)c2ccccc2[nH]c1=O`, the growth inhibition is 14.6% (inactive).
With `Fc1ccc(CSC(=S)Nc2cccc(C(F)(F)F)c2)cc1`, the growth inhibition is 99.7% (active).
As to `COc1ccccc1C(C)c1ccc2ccccc2c1C(=O)O` (stereo not drawn), the growth inhibition is 95% (active).
As for `CNC(=O)OCc1c(-c2ccccc2)c(-c2ccccc2)n(-c2ccc(OC)cc2)c1COC(=O)NC`, the growth inhibition was 82.2% (active).
Regarding `Cc1cc(SCC(=O)c2ccc(Cl)cc2)cc(C)[o+]1`, the growth inhibition is 96.4% (active).
On the same count and under the same terms, the value for `Cn1cnc([N+](=O)[O-])c1Sc1nc2ccccc2s1` was 92.1% (active); that for `CCOC(=S)SSC(=S)NCCNC(=S)SSC(=S)OCC` was 79.8% (active); that for `Cc1nc(C)c(C(=O)NNC(=O)C[N+](C)(C)C)cc1C(=O)NNC(=O)C[N+](C)(C)C` was 5.8% (inactive).
Same read-out and setting: the value for `CC/C(=C(\CC)c1ccc(O)c(CN(CC)CC)c1)c1ccc(OC)cc1` was 99.6% (active); that for `CC(C)N(C(=O)CC1(O)CCCCC1)C(C)C` was -14.6% (inactive).
For the compound `CCCCN(CCCC)CC(O)c1cc(-c2ccc(Cl)cc2)nc2cc(C)ccc12` (stereo not drawn), the growth inhibition is 99.6% (active).
Regarding `C/C(=C\c1ccccc1Cl)c1ccccn1`, the growth inhibition is 80.7% (active).
On to `O=C(OC1C2CCC2C2CC21)c1cc([N+](=O)[O-])cc([N+](=O)[O-])c1` (stereo not drawn), for which the growth inhibition is 13% (inactive).
Take `O=c1[nH]c2c([N+](=O)[O-])cc(Cl)cc2nc1/C=C(\O)c1ccc(F)cc1`: the growth inhibition is 73.4% (active).
As to `CC(=O)N[C@H]1CC[C@H]2[C@@H]3CCC4=CC(=O)CC[C@]4(C)[C@H]3CC[C@]12C`, the growth inhibition was 94.2% (active).
As to `CC12OC(=O)C(C(N)=O)=C1C=C(c1ccccc1)CC2c1ccccc1` (stereo not drawn), the growth inhibition is 86.8% (active).
Still for that read-out and setting: to `Cn1c2nc(-[n+]3ccccc3)nc-2c([O-])n(C)c1=O` belongs 2.1% (inactive).
Regarding `COc1cc(NCCCCCCCC2CCCCN2)c2ncccc2c1` (stereo not drawn), the growth inhibition is 98.5% (active).
For the compound `Nc1ncnc(N2CCOCC2)c1N`, the growth inhibition is 0.95% (inactive).
Take `CCCCCCCCCCCCNCC(=O)O`: the growth inhibition was 74.5% (active).
Turning to `O=C(O)C1C2CC3CC(C2)CC1C3` (stereo not drawn), the growth inhibition was -4.9% (inactive).
For the compound `CC(=O)OC1CCC2(C)C(=CCC3C2CCC2(C)C3CC(C(N)=O)C2C(C)=O)C1` (stereo not drawn), the growth inhibition is 76.8% (active).
Still for that read-out and setting: the value for `CC1(C)CC(=N/O)/C(=N/O)C(=N\NC(N)=S)/C1` was 76.9% (active); that for `CCCCCCCCCCCCCCCCCC1=NCCN1` was 42% (inactive).
For `O=c1c2ccccc2c2ccccc2c(=O)n1-c1cc2c3ccccc3ccc2c2ccccc12`, the growth inhibition is -2.4% (inactive).

The nature of a further experiment: NCI Yeast Anticancer Drug Screen. Data for the cln2 rad14 strain (AID 165).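 Also: 0% = growth equal to vehicle treated cultures.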 The following applies: S. cerevisiae cln2 rad14 strain, at 5.0 µM (retest, dose inferred, filed as 0.5), stronger effect = higher value. In a few lines: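 Growth inhibition, relative to vehicle-treated controls, is the read-out. The test organism is a yeast strain with defined genetic alterations, cln2 rad14.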
Regarding `CC(CC(C#CCN(C)C)N(C)C)CC(C)(C)C` (stereo not drawn), the growth inhibition was 1% (inactive).
In the case of `CCCCCCCCCCNC(=O)C[n+]1cccc(C(=O)NCc2ccccc2)c1`, the growth inhibition was 14% (inactive).
Turning to `Cc1ccc(N2C(N)=C(C#N)C(C#N)(C#N)C2c2ccccc2)cc1` (stereo not drawn), the growth inhibition was 14% (inactive).
With `O=[N+]([O-])c1cccc(Cl)c1C(Nc1nncs1)Nc1nncs1`, the growth inhibition is -1% (inactive).
Turning to `CCCC(C(=O)OCCNC1CCCCC1)c1ccccc1` (stereo not drawn), the growth inhibition is -38% (inactive).
`BrCc1ccc([Si](c2ccccc2)(c2ccccc2)c2ccc(CBr)cc2)cc1`: the growth inhibition is -1% (inactive).
As for `CCCCC(O)(c1ccccc1)C(O)(c1ccccc1)c1c(F)c(F)c(F)c(F)c1F` (stereo not drawn), the growth inhibition was 1% (inactive).
Regarding `C/C=C\C=N\NC(N)=S`, the growth inhibition was 3% (inactive).
Turning to `NCCc1ccc2oc3cc(=O)c4ccccc4c-3nc2c1`, the growth inhibition was 1% (inactive).
`CC(C)=CCc1ccc(O)cc1`: the growth inhibition is 5% (inactive).
As for `CCCCCCCCCCCCCC/[N+]([O-])=C/c1ccc([N+](=O)[O-])o1`, the growth inhibition was 8% (inactive).
`Fc1ccc(CSC(=S)Nc2ccc(Br)cc2)cc1`: the growth inhibition is -9% (inactive).
For the compound `C/C(=N\NC(=S)N1CCN(C2CCCCC2)CC1)c1ccccn1`, the growth inhibition is 12% (inactive).
Turning to `Cc1ccccc1N=Nc1sc(N)nc1-c1ccccc1`, the growth inhibition is -1% (inactive).
As for `CN(c1ccc(C(N)=O)cc1)c1c(O)c2ccccc2[nH]c1=O`, the growth inhibition was 4% (inactive).
Regarding `Fc1ccc(CSC(=S)Nc2cccc(C(F)(F)F)c2)cc1`, the growth inhibition was 3% (inactive).
Same read-out and setting: the value for `COc1ccccc1C(C)c1ccc2ccccc2c1C(=O)O` (stereo not drawn) was 7% (inactive); that for `CNC(=O)OCc1c(-c2ccccc2)c(-c2ccccc2)n(-c2ccc(OC)cc2)c1COC(=O)NC` was 26% (inactive).
As to `Cc1cc(SCC(=O)c2ccc(Cl)cc2)cc(C)[o+]1`, the growth inhibition was -13% (inactive).
Take `Cn1cnc([N+](=O)[O-])c1Sc1nc2ccccc2s1`: the growth inhibition is 35% (inactive).
As to `CCOC(=S)SSC(=S)NCCNC(=S)SSC(=S)OCC`, the growth inhibition is -1% (inactive).
On to `Cc1nc(C)c(C(=O)NNC(=O)C[N+](C)(C)C)cc1C(=O)NNC(=O)C[N+](C)(C)C`, for which the growth inhibition is -2% (inactive).
On the same count and under the same terms, the value for `CC/C(=C(\CC)c1ccc(O)c(CN(CC)CC)c1)c1ccc(OC)cc1` was -1% (inactive); that for `CC(C)N(C(=O)CC1(O)CCCCC1)C(C)C` was -6% (inactive).
`CCCCN(CCCC)CC(O)c1cc(-c2ccc(Cl)cc2)nc2cc(C)ccc12` (stereo not drawn): the growth inhibition is 5% (inactive).
Same read-out and setting: the value for `C/C(=C\c1ccccc1Cl)c1ccccn1` was -7% (inactive); that for `O=C(OC1C2CCC2C2CC21)c1cc([N+](=O)[O-])cc([N+](=O)[O-])c1` (stereo not drawn) was 3% (inactive).
On the same count and under the same terms, to `O=c1[nH]c2c([N+](=O)[O-])cc(Cl)cc2nc1/C=C(\O)c1ccc(F)cc1` belongs 5% (inactive).
The same measure, in the same setting: to `CC(=O)N[C@H]1CC[C@H]2[C@@H]3CCC4=CC(=O)CC[C@]4(C)[C@H]3CC[C@]12C` belongs -8% (inactive).
For the compound `CC12OC(=O)C(C(N)=O)=C1C=C(c1ccccc1)CC2c1ccccc1` (stereo not drawn), the growth inhibition is -3% (inactive).
Regarding `Cn1c2nc(-[n+]3ccccc3)nc-2c([O-])n(C)c1=O`, the growth inhibition is -2% (inactive).
In the case of `COc1cc(NCCCCCCCC2CCCCN2)c2ncccc2c1` (stereo not drawn), the growth inhibition is 0% (inactive).
For `Nc1ncnc(N2CCOCC2)c1N`, the growth inhibition was -7% (inactive).
Still for that read-out and setting: to `CCCCCCCCCCCCNCC(=O)O` belongs 1% (inactive); to `O=C(O)C1C2CC3CC(C2)CC1C3` (stereo not drawn), 3% (inactive).
On to `CC(=O)OC1CCC2(C)C(=CCC3C2CCC2(C)C3CC(C(N)=O)C2C(C)=O)C1` (stereo not drawn), for which the growth inhibition is -3% (inactive).
For `CC1(C)CC(=N/O)/C(=N/O)C(=N\NC(N)=S)/C1`, the growth inhibition is -12% (inactive).
For `CCCCCCCCCCCCCCCCCC1=NCCN1`, the growth inhibition was 1% (inactive).
As for `O=c1c2ccccc2c2ccccc2c(=O)n1-c1cc2c3ccccc3ccc2c2ccccc12`, the growth inhibition was -11% (inactive).
